Results: PubChem BioAssay (NCATS)
Records with an inconclusive call do not appear. Activity calls are given as the source filed them. Rule as the data show it, unless noted: active = potency below about 10 µM; inactive = the rest.

molecular target: Lysosomal acid glucosylceramidase (Homo sapiens) (UniProt P04062); test: Glucocerebrosidase-p2 (AID 348); conditions: purified GBA, blue fluorogenic substrate, 40 min; also: potency is read from the fitted curve at half-maximal effect
In short: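 Normal human glucocerebrosidase (0.2 nM) with blue fluorogenic substrate (80 uM final) in citrate/phosphate pH 5.9 with 10mM sodium taurocholate, 0.01% tween-20; 40 min RT, NaOH/glycine stop; fluorescence Ex 365/Em 440; AC50 from a titration from 0.6 nM upwards.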

Chain of Lysosomal acid glucosylceramidase (Homo sapiens) (P04062 whole entry, looked up): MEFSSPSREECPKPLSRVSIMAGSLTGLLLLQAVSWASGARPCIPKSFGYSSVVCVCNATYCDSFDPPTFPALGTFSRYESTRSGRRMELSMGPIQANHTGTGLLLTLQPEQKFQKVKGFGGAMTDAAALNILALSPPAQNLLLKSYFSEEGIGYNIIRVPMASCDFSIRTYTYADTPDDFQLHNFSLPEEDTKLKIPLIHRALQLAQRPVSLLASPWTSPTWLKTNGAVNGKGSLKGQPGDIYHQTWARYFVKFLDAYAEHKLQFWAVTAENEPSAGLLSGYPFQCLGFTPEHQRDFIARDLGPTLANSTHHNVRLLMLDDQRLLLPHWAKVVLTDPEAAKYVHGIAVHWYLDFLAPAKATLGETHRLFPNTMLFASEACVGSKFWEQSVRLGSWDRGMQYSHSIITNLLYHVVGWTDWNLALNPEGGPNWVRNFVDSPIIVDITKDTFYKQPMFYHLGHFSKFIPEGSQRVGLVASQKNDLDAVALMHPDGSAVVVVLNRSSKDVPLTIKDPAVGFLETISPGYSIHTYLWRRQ

SMILES | Potency
O=C1c2cccc([N+](=O)[O-])c2C(=O)N1c1ncn[nH]1 | > 11.4 µM (inactive)
O=C1c2ccccc2C(=O)c2c1ccc(N1C(=O)c3ccccc3C1=O)c2-c1c(N2C(=O)c3ccccc3C2=O)ccc2c1C(=O)c1ccccc1C2=O | > 11.4 µM (inactive)
Cc1ccc(S(=O)(=O)OCC(=O)O)cc1 | > 11.4 µM (inactive)
O=c1[nH]c(SCc2ccccc2[N+](=O)[O-])nc2nc[nH]c12 | > 11.4 µM (inactive)
CC1(C)N=C(N)N=C(N)N1c1cccc(OCc2cccc(N)c2)c1 | > 11.4 µM (inactive)
Cc1[nH]c(N)nc(=S)c1CCCNc1ccccc1 | > 11.4 µM (inactive)
FC(F)(F)c1nc2nc(Cl)c(Cl)nc2n1CCCN1CCOCC1 | > 11.4 µM (inactive)
CN(C)Cc1c[nH]c2nc[nH]c(=O)c12 | > 11.4 µM (inactive)
Cc1cc(N2CCOCC2)nc2ccc(Cc3ccc4nc(N5CCOCC5)cc(C)c4c3)cc12 | 6.83 µM (active)
NS(=O)(=O)c1cc(C(=O)O)c(Cl)c([N+](=O)[O-])c1Cl | > 11.4 µM (inactive)
C[C@H](C(=O)c1ccncc1)c1ccccn1 | > 11.4 µM (inactive)
CC(C)(C)c1ccc(-c2nnc(SCc3ccc(Cl)cc3)n2-c2cccc(C(F)(F)F)c2)cc1 | > 11.4 µM (inactive)
c1ccc2sc(SCN(C3CCCCC3)C3CCCCC3)nc2c1 | > 11.4 µM (inactive)
CC(C)(C)c1ccc(O)c(CN(Cc2cc(C(C)(C)C)ccc2O)C2CCCCC2)c1 | > 11.4 µM (inactive)
C[N@@+]1(CC[N@@+]2(C)CCC[C@H]2c2cccnc2)CCC[C@@H]1c1cccnc1 | > 11.4 µM (inactive)
CN(Cc1cc(Br)cc(Br)c1O)Cc1c(O)ccc2ccccc12 | > 11.4 µM (inactive)
CN(C)CN1CSC(=S)N(CN(C)C)C1 | > 11.4 µM (inactive)
CN(C)c1ncnc2c1ncn2CCn1cnc2c(N(C)C)ncnc21 | > 11.4 µM (inactive)
O=S1(=O)CCN(c2ccccc2CC(c2c[nH]c3ccccc23)c2c[nH]c3ccccc23)CC1 | > 11.4 µM (inactive)
Clc1ccc(CSC2=NCCN2)cc1Cl | > 11.4 µM (inactive)

SMILES | Potency
Cn1c(=O)c(CCc2ccccc2)nc2cnc(N3CCNCC3)nc21 | > 11.4 µM (inactive)
c1ccc(CO[C@H]2NCCN2Cc2ccccc2)cc1 | > 11.4 µM (inactive)
O=C(O)c1ccccc1-c1ccccc1C(=O)Nc1ccc2c(c1)[nH]c(=O)c1ccccc12 | > 11.4 µM (inactive)
COCCn1c(=O)c(-c2cc(F)cc(F)c2)nc2cnc(Oc3ccc(OC)cc3)nc21 | > 11.4 µM (inactive)
O=c1c(-c2ccccc2)nc2cnc(Oc3ccccc3)nc2n1C1CC1 | > 11.4 µM (inactive)
CN1CCN(CN2C(=O)C3C4C=CC(C3C2=O)C2C3C(=O)N(CN5CCN(C)CC5)C(=O)C3C42)CC1 (stereo not given) | > 11.4 µM (inactive)
NC[C@@H](O)CSCc1ccc(Cl)cc1 | > 11.4 µM (inactive)
CC(=O)[C@H](C(=N)C#N)C(=O)Nc1ccccc1 | > 11.4 µM (inactive)
Cc1cc(Cl)ccc1Nc1sc(C(=O)c2cc3cc(Cl)ccc3o2)c(N)c1C#N | > 11.4 µM (inactive)
CC(C)[C@@H]1O[C@H](/C=C\c2ccccc2)OCC1(C)C | > 11.4 µM (inactive)
C[C@@H](C(=O)O)/C(=C/c1ccc2c(c1)OCO2)C(=O)O | > 11.4 µM (inactive)
c1nnc(NCNc2nncs2)s1 | > 11.4 µM (inactive)
S[C@@H]1CCCN(Cc2ccccc2)C1 | > 11.4 µM (inactive)
NC(=O)N[C@H](CC(=O)O)C(=O)O | > 11.4 µM (inactive)
CC(=O)n1c(COS(C)(=O)=O)nc2ccccc21 | > 11.4 µM (inactive)
c1ccc(CCN2CCN=C2Cc2ccccc2)cc1 | > 11.4 µM (inactive)
NNC(=O)CCSc1ccccc1 | > 11.4 µM (inactive)
O=C(O)CSc1n[nH]c(=O)[nH]c1=O | > 11.4 µM (inactive)
Cc1ccc(CSC(N)=Nc2ccccc2)cc1C | > 11.4 µM (inactive)
c1cncc(CNCc2cccnc2)c1 | > 11.4 µM (inactive)

system: not listed separately; test: AP1 Signaling Pathway (AID 357; active = well fitted curve in either direction with a large enough effect, not every such curve was filed as active;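 also: ME-180 reporter cells stimulated with EGF at its EC50 level; % is scaled to controls: 0 for no effect and ±100 for the full control effect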); conditions: ME-180 (cervical carcinoma) AP-1-bla reporter, EGF-induced, beta-lactamase ratio, 5 h; at 7.69 µM (top of the series) unless noted
In short: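 AP-1-bla ME-180 cells, Opti-MEM + 0.5% dialyzed FBS, plated overnight 37 °C. Cpd titration + EC50 EGF, 5 h 37 °C. CCF4 2.5 h RT; ex 405, em 460/530 ratio → %activity, AC50.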

SMILES | activity change, negative = inhibition
O=C1c2cccc([N+](=O)[O-])c2C(=O)N1c1ncn[nH]1 | -5.78% (inactive)
O=C1c2ccccc2C(=O)c2c1ccc(N1C(=O)c3ccccc3C1=O)c2-c1c(N2C(=O)c3ccccc3C2=O)ccc2c1C(=O)c1ccccc1C2=O | -8.78% (inactive)
Cc1ccc(S(=O)(=O)OCC(=O)O)cc1 | 2.36% (inactive)
O=c1[nH]c(SCc2ccccc2[N+](=O)[O-])nc2nc[nH]c12 | 9.58% (inactive)
CC1(C)N=C(N)N=C(N)N1c1cccc(OCc2cccc(N)c2)c1 | 11.8% (inactive)
Cc1[nH]c(N)nc(=S)c1CCCNc1ccccc1 | -2.18% (inactive)
FC(F)(F)c1nc2nc(Cl)c(Cl)nc2n1CCCN1CCOCC1 | 9.81% (inactive)
CN(C)Cc1c[nH]c2nc[nH]c(=O)c12 | 1.16% (inactive)
Cc1cc(N2CCOCC2)nc2ccc(Cc3ccc4nc(N5CCOCC5)cc(C)c4c3)cc12 | -21.7% (inactive)
NS(=O)(=O)c1cc(C(=O)O)c(Cl)c([N+](=O)[O-])c1Cl | 10.9% (inactive)
C[C@H](C(=O)c1ccncc1)c1ccccn1 | 0.391% (inactive)
CC(C)(C)c1ccc(-c2nnc(SCc3ccc(Cl)cc3)n2-c2cccc(C(F)(F)F)c2)cc1 | 5.08% (inactive)
c1ccc2sc(SCN(C3CCCCC3)C3CCCCC3)nc2c1 | 4.99% (inactive)
CC(C)(C)c1ccc(O)c(CN(Cc2cc(C(C)(C)C)ccc2O)C2CCCCC2)c1 | 5.42% (inactive)
C[N@@+]1(CC[N@@+]2(C)CCC[C@H]2c2cccnc2)CCC[C@@H]1c1cccnc1 | 28.9% (inactive)
CN(Cc1cc(Br)cc(Br)c1O)Cc1c(O)ccc2ccccc12 | 3.01% (inactive)
CN(C)CN1CSC(=S)N(CN(C)C)C1 | -2.13% (inactive)
CN(C)c1ncnc2c1ncn2CCn1cnc2c(N(C)C)ncnc21 | 7.13% (inactive)
O=S1(=O)CCN(c2ccccc2CC(c2c[nH]c3ccccc23)c2c[nH]c3ccccc23)CC1 | -12.9% (inactive)
Clc1ccc(CSC2=NCCN2)cc1Cl | -9.06% (inactive)

SMILES | activity change, negative = inhibition
Cn1c(=O)c(CCc2ccccc2)nc2cnc(N3CCNCC3)nc21 | -6.16% (inactive)
c1ccc(CO[C@H]2NCCN2Cc2ccccc2)cc1 | 11% (inactive)
O=C(O)c1ccccc1-c1ccccc1C(=O)Nc1ccc2c(c1)[nH]c(=O)c1ccccc12 | -4.06% (inactive)
COCCn1c(=O)c(-c2cc(F)cc(F)c2)nc2cnc(Oc3ccc(OC)cc3)nc21 | -11.1% (inactive)
O=c1c(-c2ccccc2)nc2cnc(Oc3ccccc3)nc2n1C1CC1 | -26.4% (inactive)
CN1CCN(CN2C(=O)C3C4C=CC(C3C2=O)C2C3C(=O)N(CN5CCN(C)CC5)C(=O)C3C42)CC1 (stereo not given) | 4.11% (inactive)
NC[C@@H](O)CSCc1ccc(Cl)cc1 | -2.84% (inactive)
CC(=O)[C@H](C(=N)C#N)C(=O)Nc1ccccc1 | -0.768% (inactive)
Cc1cc(Cl)ccc1Nc1sc(C(=O)c2cc3cc(Cl)ccc3o2)c(N)c1C#N | -2.93% (inactive)
CC(C)[C@@H]1O[C@H](/C=C\c2ccccc2)OCC1(C)C | -2.98% (inactive)
C[C@@H](C(=O)O)/C(=C/c1ccc2c(c1)OCO2)C(=O)O | -12.8% (inactive)
c1nnc(NCNc2nncs2)s1 | 12.8% (inactive)
S[C@@H]1CCCN(Cc2ccccc2)C1 | 1.2% (inactive)
NC(=O)N[C@H](CC(=O)O)C(=O)O | -2.2% (inactive)
CC(=O)n1c(COS(C)(=O)=O)nc2ccccc21 | -2.19% (inactive)
c1ccc(CCN2CCN=C2Cc2ccccc2)cc1 | 6.53% (inactive)
NNC(=O)CCSc1ccccc1 | 7.31% (inactive)
O=C(O)CSc1n[nH]c(=O)[nH]c1=O | 0.951% (inactive)
Cc1ccc(CSC(N)=Nc2ccccc2)cc1C | 6.56% (inactive)
c1cncc(CNCc2cccnc2)c1 | -1.94% (inactive)
